Compound activity from PubChem BioAssay.
In the library only some 3% were active in any assay of this set; here they are far more common.
TSHR agonist: agonists of human thyroid stimulating hormone receptor; P16473; HEK293-CNG-TSHR cells (CNG channel as cAMP sensor), membrane potential dye, cAMP; Potency, µM (series often up to 57.1 µM), hits mostly activators; actives 0.48% (n = 73,000); AID 926; active = well fitted activation curve with a large enough effect in the main read-out, with a control signal flat, not every such curve was filed as active; inconclusive = small, poorly fitted or top-dose-only effect, or a change in a side signal; inactive = no such curve, though single readings can be large or run the other way; reference of the percent scale not stated here;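 also: the control signal comes from parental cells without the receptor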
Target sequence (P16473 whole entry, looked up): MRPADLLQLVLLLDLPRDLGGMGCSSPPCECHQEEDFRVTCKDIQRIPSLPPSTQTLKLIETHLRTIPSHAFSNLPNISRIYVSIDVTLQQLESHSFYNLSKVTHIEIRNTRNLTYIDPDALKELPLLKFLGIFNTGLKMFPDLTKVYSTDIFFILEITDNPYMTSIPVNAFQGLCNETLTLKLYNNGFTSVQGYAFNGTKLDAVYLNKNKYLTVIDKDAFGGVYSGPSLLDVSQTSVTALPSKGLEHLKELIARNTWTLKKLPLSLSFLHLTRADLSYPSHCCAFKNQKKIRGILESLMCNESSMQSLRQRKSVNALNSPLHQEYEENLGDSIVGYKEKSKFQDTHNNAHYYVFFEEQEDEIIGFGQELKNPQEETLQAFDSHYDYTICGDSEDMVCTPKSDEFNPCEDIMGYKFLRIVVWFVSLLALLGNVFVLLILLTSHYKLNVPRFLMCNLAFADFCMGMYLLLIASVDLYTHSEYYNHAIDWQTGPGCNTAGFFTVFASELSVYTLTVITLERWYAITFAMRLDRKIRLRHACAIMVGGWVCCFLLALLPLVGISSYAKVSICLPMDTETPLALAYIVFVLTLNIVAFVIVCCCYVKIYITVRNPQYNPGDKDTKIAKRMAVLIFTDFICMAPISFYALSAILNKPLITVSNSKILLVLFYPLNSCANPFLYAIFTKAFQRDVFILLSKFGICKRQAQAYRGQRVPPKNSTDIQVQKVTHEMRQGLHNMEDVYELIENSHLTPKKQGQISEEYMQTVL
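cAMP rise detected as CNG-channel membrane depolarization by fluorescent dye (emission 590 nm), 30 min after compound, following 60 min dye loading containing 100 uM RO 20-1724 at room temperature. Cells: TSHR/CNG HEK 293, with parental CNG HEK 293 as control.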
GFP derepression: epigenetic modulators derepressing GFP locus in mouse cells | mouse C127i GFP locus derepression, cytometry, 30 h | Potency, µM (doses to about 46.1 µM) | actives 0.09% (n = 68,000) | AID 597
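Derepression screen: silenced CMV-GFP reporter in murine C127i cells, 30 h compound incubation at 37 C, washed cells imaged by laser-scanning cytometer to enumerate GFP-expressing objects of 20 to 120 um.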
HBB splice mod: alters splicing of the hemoglobin beta chain; Potency, µM (titrated, usually from 46.1 µM), hits mostly activators; AID 925; actives 0.06% (n = 65,000); HBB splicing reporter cell assay, activation; EGFP reporter with mutant IVS2-654 intron; response scale: normalised to 500 nM splice-correcting PNA
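HeLa cells stably expressing EGFP interrupted by mutant beta-globin intron 2 (IVS2-654), 500/well in 2% FCS. Treated with compound for 2 days at 37C. Splicing correction scored as total well GFP intensity (488 nm excitation, 500-520 nm emission); 500 nM antisense PNA served as control.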
HEK293 cAMP cs: parental HEK293 cAMP activation (counter-screen); parental HEK293 CNG cAMP sensor, membrane potential fluorescence; Potency, µM (highest dose often 57.1 µM), actives largely listed as activators; actives 2.5% (n = 73,000); also: nearly all actives have a fitted effect of over 55% in size
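Counterscreen for endogenous-receptor signalling: CNG-channel HEK 293 cells report cAMP rise by membrane depolarization. After 60 min dye equilibration with 100 uM RO 20-1724, compounds incubated 30 min before bottom-read fluorescence at 590 nm.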
Ub-GFP proteasome: ubiquitin-GFP accumulation via proteasome inhibition | Ubiquitin-GFP reporter cells, proteasome inhibition, GFP fluorescence; response scale: untreated = 0%, 10 µM MG-132 = 100% | Potency, µM (doses to about 45.9 µM), actives largely listed as activators | 67,000 tested, under 10 active; active = well fitted activation curve with a large enough effect, not every such curve was filed as active; inconclusive = small, poorly fitted or top-dose-only effect, or another doubt; inactive = no such curve, though single readings can be large or run the other way
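Proteasome block read as GFP accumulation: ubiquitin(G76V)-GFP U2OS cells exposed to compound (2.9 nM–46 uM) for 4 hr at 37 C. Normalization used untreated cells as 0% and 10 uM MG-132 as 100%; concentration-response curves fitted.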
Of the large screens only hits and unclear results are named; the others gave an inactive call; ! = a repeat was not active. Unless noted, calls follow the shape of the dose curve; as a rule, active = well fitted curve in the direction sought with a large enough effect; inconclusive = small, poorly fitted or top-dose-only effect, or another doubt; inactive = no such curve, though single readings can be large; an effect the other way counts as inactive or inconclusive.

Cc1c2ccccc2c(CSC(=N)N)c2ccccc12	none
CC(=O)OC[C@@H]1O[C@H](CCON=C(C)C)C=C[C@@H]1OC(C)=O	none (no result: GFP derepression, Ub-GFP proteasome)
COc1cccc(-c2nc(NCc3ccccc3)c3ccccc3n2)c1	TSHR agonist inconclusive, HEK293 cAMP cs 32µM
CCOC(=O)c1ccccc1NC(=O)CSc1ncc(C(=O)OCC)c(N)n1	TSHR agonist inconclusive, HEK293 cAMP cs 20µM (no result: HBB splice mod)
COc1ccc(NC(=O)CSc2nnc(Cc3cccn3C)n2CCc2ccccc2)c(OC)c1	TSHR agonist inconclusive, HEK293 cAMP cs inconclusive
C[C@@H](Cc1ccccc1)Nc1ncnc2c1ncn2[C@@H]1O[C@@H](CO)[C@H](O)[C@@H]1O	TSHR agonist inconclusive, HEK293 cAMP cs 25µM
CC1CCC2C(=O)OC(CN=[N+]=[N-])CN2C1c1ccc(Br)cc1 (stereo not given)	TSHR agonist inconclusive, HEK293 cAMP cs 5µM! (no result: GFP derepression, Ub-GFP proteasome)
CCOC(=O)c1cccc(NC(=O)CSc2nnc(C3CCCCC3)n2CC)c1	TSHR agonist inconclusive, HEK293 cAMP cs 25.1µM
CC(C)(C)c1onc(OCP(=O)(O)O)c1C[C@@H](N)C(=O)O	none
CN(C)Cc1ccccc1-c1nc(N(C)C)c2ccccc2n1	TSHR agonist inconclusive, HEK293 cAMP cs 10µM
c1ccc(-c2noc(CSc3nnc(Cc4cccs4)n3-c3ccccc3)n2)cc1	TSHR agonist inconclusive, HEK293 cAMP cs 25.1µM
Cc1cccc(CNc2nc(-c3ccccc3CN(C)C)nc3ccccc23)c1	TSHR agonist inconclusive, HEK293 cAMP cs 0.79µM
Cc1ccc(S(=O)(=O)N[C@H]2COC(=O)C/C=C\[C@@H](C)COC(=O)C/C=C\[C@@H]2C)cc1	none (no result: GFP derepression, Ub-GFP proteasome)
c1cncc(CNc2nc(-c3cccnc3)nc3ccccc23)c1	TSHR agonist 25µM
O=C(CCC(=O)OCC(F)(F)C(F)F)Nc1ccc(Cl)cc1	TSHR agonist inconclusive, HEK293 cAMP cs 32µM
NCOC(=O)Cc1ccc(Br)cc1	none
Cc1cccc(-c2nc(C#N)c(N3CCCCCC3)o2)c1	TSHR agonist 25µM
CC1(C)Cc2ccccc2-c2nnc(SCc3ccc(C#N)cc3)n21	TSHR agonist inconclusive, HEK293 cAMP cs 25µM
CCOC(=O)c1ccccc1NC(=O)CSc1nnc(Cc2cccn2C)n1-c1ccc(C)cc1	TSHR agonist inconclusive, HEK293 cAMP cs 32µM
O=C(c1cc(Br)ccc1O)c1cc(Br)ccc1O	none
COc1ccccc1-c1nccc(NCc2cccs2)n1	TSHR agonist inconclusive, HEK293 cAMP cs inconclusive
CC1(C)CCC[C@@]2(C)[C@@H]1CC[C@]1(C)OC(=O)C[C@@H]21	TSHR agonist inconclusive, HEK293 cAMP cs inconclusive (no result: HBB splice mod)
COc1ccc(-n2c(Cc3cccn3C)nnc2SCC(=O)Nc2ccccc2C)cc1	none (no result: GFP derepression)
Cc1cc(=O)oc2c(C)c(OCC(=O)N(C)C)ccc12	none
CC12C=C(/C=C/c3ccc(F)cc3)C(C)(C1)C(c1ccc(F)cc1)CC2=O (stereo not given)	none (no result: GFP derepression, Ub-GFP proteasome)
COc1ccccc1-n1c(SC)nc(O)cc1=O	TSHR agonist inconclusive, HEK293 cAMP cs 32µM (no result: GFP derepression)
Cc1cc2c(c(=O)n1C1CC1)C(c1cccc(Cl)c1)C(C#N)=C(N)O2 (stereo not given)	TSHR agonist inconclusive, HEK293 cAMP cs 3.2µM
CNc1nc(-c2ccccc2CN(C)C)nc2ccccc12	TSHR agonist inconclusive, HEK293 cAMP cs inconclusive
Cc1sc2ccccc2[n+]1CCC(=O)O	TSHR agonist inconclusive, HEK293 cAMP cs inconclusive
O=c1cc(CSc2nnc(COc3ccc(Cl)cc3)o2)c2ccccc2[nH]1	TSHR agonist inconclusive, HEK293 cAMP cs 25µM
CO[C@@H]1COC(=O)CC=C[C@@H](C)[C@@H]2C=C[C@@H](O)[C@@H](COC(=O)C/C=C\[C@H]1C)O2	none (no result: GFP derepression, Ub-GFP proteasome)
COC(=O)CCC(=O)Nc1ccc(NC(=O)CCC(=O)OC)cc1	none (no result: GFP derepression, HBB splice mod, Ub-GFP proteasome)
CC(=O)Oc1ccc(C(c2ccc(OC(C)=O)cc2)c2ccccn2)cc1	TSHR agonist inconclusive, HEK293 cAMP cs 2.51µM
Cc1nc(SCC(=O)NCc2ccco2)c2c3c(sc2n1)CCCC3	TSHR agonist inconclusive, HEK293 cAMP cs 13µM
CN(C)c1ncc2nc(-c3ccc(Cl)cc3)c(=O)n(Cc3cccs3)c2n1	none
CCOC(=O)N1CCC(n2c(SCC(=O)NCCC3=CCCCC3)nc3ccccc3c2=O)CC1	TSHR agonist inconclusive, HEK293 cAMP cs 6.3µM
COc1ccc(-c2noc(CSc3nnc(Cc4ccccc4)n3-c3cccc(C)c3)n2)cc1OC	TSHR agonist inconclusive, HEK293 cAMP cs inconclusive
CC(=O)OC[C@@H]1O[C@H](C/C=N\O[C@@H](C)c2cn([C@H]3COC[C@H]3O)nn2)C=C[C@@H]1OC(C)=O	none (no result: GFP derepression, Ub-GFP proteasome)
Oc1cc(O)cc(/C=C\c2ccc(O)c(O)c2)c1	none
O=S(=O)(O)c1ccc2c(N=Nc3c(O)ccc4ccccc34)cccc2c1	none (no result: TSHR agonist)
CCOc1ccc(Br)cc1-c1noc(-c2cccs2)n1	TSHR agonist 25µM
COC(=O)[C@H](CCSC)NC(=O)C/C=C\[C@@H](C)[C@@H](CO)OC	TSHR agonist inconclusive, HEK293 cAMP cs inconclusive (no result: GFP derepression, Ub-GFP proteasome)
COc1cc2c(cc1O)[C@@H](c1cc(O)c(O)c(OC)c1)[C@@](O)(C(=O)O)[C@@H](CO)[C@@H]2O	none
O=C1CCCCC1Sc1nnc(Cc2cccs2)n1CCc1ccccc1 (stereo not given)	TSHR agonist inconclusive, HEK293 cAMP cs 10µM
C=C(C)C(O)C(CC/C=C(\C)C(=O)OCC)OC (stereo not given)	none (no result: GFP derepression, Ub-GFP proteasome)
Fc1ccc(-n2c(Cc3ccccc3)nnc2SCc2nc(-c3cccs3)no2)cc1	TSHR agonist inconclusive, HEK293 cAMP cs 25.1µM
Cc1cc(C)cc(-n2c3nc4ccccc4nc3c3c(=O)n(Cc4ccco4)cnc32)c1	GFP derepression 12.6µM (no result: TSHR agonist, HBB splice mod, HEK293 cAMP cs, Ub-GFP proteasome)
COc1ccccc1CNc1nc(-c2ccccc2OC)nc2ccccc12	TSHR agonist 32µM
CO[C@@H]1/C=C\CC(=O)N2CCC[C@@H]2C(=O)OC[C@@H](C)C(=O)OC[C@H]1C	none (no result: GFP derepression, Ub-GFP proteasome)
Cc1cc2c(c(=O)n1CCN(C)C)C(c1ccc(Cl)cc1)C(C#N)=C(N)O2 (stereo not given)	none
CCOC(=O)c1sc(NC(=O)c2c(C)noc2C)c(C(=O)OCC)c1C	none
COc1cc(-c2noc(-c3cccs3)n2)cc(OC)c1OC	none
CC1=C(C(=O)OCc2ccccc2)C(C2CC2)NC(=O)N1CCCCCC(=O)O (stereo not given)	TSHR agonist inconclusive, HEK293 cAMP cs 20µM (no result: GFP derepression, Ub-GFP proteasome)
COc1cccc(-c2nc(NCc3cccnc3)c3ccccc3n2)c1	TSHR agonist 32µM
CC(C)(C)N1C(=O)[C@H]2[C@H]3[C@H](O)[C@H](O)C/C(=N/OC[C@@H](O)COCc4ccco4)[C@H]3CC[C@@H]2C1=O	none (no result: GFP derepression, Ub-GFP proteasome)
